Source: PubChem
Rows were chosen to be rich in hits. Some 18% of all compounds tested hit in one or more screens of this group.
TDP1 inh – TDP1 (human) enzyme inhibition. actives 0.28% (n = 350,000). Potency, µM (highest dose often 130 µM), usual class: inhibitors. recombinant TDP1, AlphaScreen DNA substrate cleavage; also: nearly all actives have a fitted effect of over 40% in size
Target sequence (Q9NUW8 whole entry, looked up): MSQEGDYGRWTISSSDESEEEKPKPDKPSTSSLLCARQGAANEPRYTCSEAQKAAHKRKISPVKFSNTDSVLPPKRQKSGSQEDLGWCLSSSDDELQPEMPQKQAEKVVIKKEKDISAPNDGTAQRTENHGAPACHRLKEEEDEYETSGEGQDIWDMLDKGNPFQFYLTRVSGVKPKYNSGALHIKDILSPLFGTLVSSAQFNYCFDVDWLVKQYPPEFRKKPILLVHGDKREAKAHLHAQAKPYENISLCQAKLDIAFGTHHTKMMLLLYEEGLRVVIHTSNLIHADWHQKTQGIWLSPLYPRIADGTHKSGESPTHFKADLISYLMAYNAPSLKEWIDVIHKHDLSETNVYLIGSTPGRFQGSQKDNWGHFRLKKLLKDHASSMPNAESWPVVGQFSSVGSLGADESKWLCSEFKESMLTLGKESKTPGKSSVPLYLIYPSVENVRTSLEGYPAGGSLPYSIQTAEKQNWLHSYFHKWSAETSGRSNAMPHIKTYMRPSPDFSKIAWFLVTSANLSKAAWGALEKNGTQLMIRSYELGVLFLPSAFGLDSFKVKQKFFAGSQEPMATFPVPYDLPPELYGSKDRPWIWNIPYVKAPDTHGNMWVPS
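Compounds were preincubated with Tdp1 (1 nM final) for 15 min at room temperature before substrate (15 nM final) started a 5 min reaction; beads (10 ug/ml final) were then added for 10 min before AlphaScreen detection.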
TDP1 cell CPT – DT40-hTDP1 cell growth loss with CPT | chicken DT40 Tdp1-/-;hTDP1 cells + 20 nM CPT, ATP luminescence, 48 h | actives 12% (n = 420,000) | AID 686979 | Potency, µM (top dose mostly 46.2 µM), actives largely listed as inhibitors; also: nearly all actives have a fitted effect of over 55% in size
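Chicken DT40 Tdp1-/- cells complemented with human TDP1, 400 cells/well, exposed to compounds plus 20 nM camptothecin for at least 48 h at 37 C; viability read as ATP content by CellTiter-Glo luminescence.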
DT40 TDP1 no CPT – qHTS for Inhibitors of human tyrosyl-DNA phosphodiesterase 1 (TDP1): qHTS in cells in absence of CPT; DT40 Tdp1-/- hTDP1 cells, no CPT, ATP luminescence, 48 h; Potency, µM (series often up to 46.2 µM), most hits filed as inhibitors; actives 15% (n = 420,000); also: nearly all actives have a fitted effect of over 55% in size
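Chicken DT40 Tdp1-/- cells complemented with human TDP1, screened without camptothecin (DMSO vehicle only), 400 cells/well. Compounds pin-transferred, cells incubated at 37 °C for at least 48 hr. Growth read as ATP-dependent luminescence (CellTiter-Glo, 30 min at RT).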
IL1B secr inh – inflammasome signaling inhibition, IL-1 beta readout. THP-1 LPS/ATP IL-1B secretion, AlphaLISA, 16 h; hits give low values. activity change, % at 57.5 µM. actives 4.7% (n = 360,000). AID 743279; in the data active = activity change below about -50%; inconclusive = mostly about -30% to -49%
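Secreted IL-1B measured by AlphaLISA bead assay after 16 h compound exposure of THP-1 cells; compounds (final up to 57.5 uM) added 1 h before LPS (250 ng/mL) and ATP (1.25 mM) stimulation; lower signal means less secretion.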
CtBP-E1A blk – CtBP/E1A binding inhibition | AlphaScreen GST-E1A/His-CtBP binding, 1536-well; hits give low values | activity change, % (test concentration not listed) | actives 0.49% (n = 340,000) | AID 651724; in the data active = activity change below about -65%; inconclusive = mostly about -30% to -63%
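Steps: dispense buffer (Tris pH 8.0, NaCl 300 mM, TCEP 1 mM, BSA, Tween 20); add 5X protein mix (GST-E1A, His-CtBP, 125 nM each); pin 23 nL compound; 2 h at 37 °C, dark; add 5X beads (50 ug/mL); 1 h; read.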
Six1-Eya2 inh – inhibitors of human Six1/Eya2 interaction; AID 651725; activity change, % (no concentration beside the values); AlphaScreen GST-Six1/His-Eya2 binding, biochemical; hits give low values; actives 0.56% (n = 360,000); Q15475+O00167; in the data active = activity change below about -65%; inconclusive = mostly about -30% to -63%
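AlphaScreen luminescence read after one hour at 37 °C in darkness. Pin-transferred compounds met GST-Six1 and His-Eya2 protein (5X stock 250 nM/500 nM) plus glutathione donor and Ni-chelate acceptor beads (5X, 50 ug/mL).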
Numbers stand for hits; - = inactive; ? = inconclusive; . = no result given; [ ] = remark or other dose. Unless noted, calls follow the shape of the dose curve; as a rule, active = well fitted curve in the direction sought with a large enough effect; inconclusive = small, poorly fitted or top-dose-only effect, or another doubt; inactive = no such curve, though single readings can be large; an effect the other way counts as inactive or inconclusive.

SMILES	TDP1 inh	TDP1 cell CPT	DT40 TDP1 no CPT	IL1B secr inh	CtBP-E1A blk	Six1-Eya2 inh
COc1ccc(C(=O)NC2CC2)cc1OC1CCN(Cc2ccc(Cl)cc2)CC1	-	?	?	-	-	-
COc1ccc(NC(=O)C2CCCC2)cc1S(=O)(=O)N1CCOCC1	-	-	-	-	-	-
CC(=O)Nc1ccc(N/C(N)=N/c2nc(C)cc(C)n2)cc1	-	?	?	-93	-	-
O=C(Nc1cccc(S(=O)(=O)N2CCCCC2)c1)C1CCN(C(=O)c2ccc(Cl)cc2)CC1	-	?	?	-	-	-
C[C@H](/C=C/[C@@]1(O)[C@H](C)C[C@H](O)CC1(C)C)O[C@@H]1O[C@H](CO)[C@@H](O)[C@H](O)[C@H]1O	.	-	-	-	-	-
COC(=O)C(C)NC(=O)N1CCN(c2nnc(C)c3c(C)n(-c4ccc(Cl)cc4)nc23)CC1 (configuration not stated)	-	?	23.1µM	.	.	.
Oc1ccc(/C=N/Nc2cc(N3CCCC3)nc(N3CCCC3)n2)cc1	-	?	?	-101.1	-	-
CC1CCCC(C)N1C(=O)COC(=O)c1c[nH]c2ccccc12 (configuration not stated)	-	-	3.3µM	-	.	-
Cc1ccc2nc(N(CCCN(C)C)C(=O)CCc3ccccc3)sc2c1	-	?	?	.	-	-
CC(C)(C)c1cnnn1-c1ccc(C(=O)CCl)cc1	-	1.3µM	1.8µM	-106	-	-
COc1ccc(NC(=O)CN(C)C(=O)c2cn(-c3ccccc3)nc2-c2ccc(OC)cc2)cc1	-	?	?	-	.	-
CN(CCNC(=O)C1CCCN(c2ncnc3c2nc2n3CCCCC2)C1)Cc1ccccc1 (configuration not stated)	-	?	?	-	.	-
COc1ccc(CN(C(=S)Nc2ccccc2)C2CC(=O)N(c3ccc(F)cc3)C2=O)cc1 (configuration not stated)	-	?	?	-	-	-
Cc1cc2nc(-c3ccc(F)cc3)c(CC3CCCCC3)n2c(C)c1Br	.	?	21µM	-	-	-
O=c1oc2cc(O)ccc2cc1-c1ccccc1	-	-	-	-	.	-
Cc1ccc(OCCCCCCN2CCNCC2)cc1	.	18µM	21µM	-90	-	-
Clc1cccc(CN2CCN(c3nc4nonc4nc3NC3CC3)CC2)c1	-	?	-	-	-	-
Cc1nc(N2CCN(Cc3ccccc3)CC2)nc2c1CCC2	-	-	?	-	-	-
O=C(N/C(=C/c1cccs1)C(=O)N1CCCC1)c1ccccc1	.	-	-	-	-	-
O=C(NCCCN1CCN(c2ccc(F)cc2)CC1)NC12CC3CC(CC(C3)C1)C2	.	16µM	21µM	?	-	-
COC(=O)c1ccccc1-c1cc(C)cc2c1OC(CNC(=O)c1cnc(C)cn1)C2 (configuration not stated)	.	-[9.04 µM]	18.4µM	.	.	.
CCNc1ccc(/C=C/c2ccnc3ccccc23)cc1	.	-	4µM	.	.	.
c1ccc(N2CCN(c3ncccn3)CC2)cc1	-	-	-	-	-	-
O=C(Cn1c(=O)n(Cc2ccco2)c(=O)c2ccc(C(=O)NC3CCCC3)cc21)Nc1ccc(F)cc1	-	-	-	.	.	.
CS(=O)(=O)N(CC(=O)Nc1ccccc1C(=O)NCCc1ccccc1)c1ccc2c(c1)OCCO2	-	29µM	21µM	-	-	-
SMILES	TDP1 inh	TDP1 cell CPT	DT40 TDP1 no CPT	IL1B secr inh	CtBP-E1A blk	Six1-Eya2 inh
Cc1ccc(C2N(c3ccc(Cl)cc3)C(=O)N3CCCN23)cc1 (configuration not stated)	-	?	14.6µM	-	-	-
CC(=O)Nc1ccc(-c2ccnc3c2CC(C(=O)Nc2cccc(OC(F)(F)F)c2)O3)cc1 (configuration not stated)	.	21µM	18µM	-	-	-
COc1cc2c(cc1OC)C(C)N(C(=O)[C@@H](NC(=O)c1ccccc1)C(C)C)CC2 (some centres not stated)	.	?	29µM	-52	-	-
CCOC(=O)c1ccc(NC(=O)CSc2nc3ncccc3[nH]2)cc1	-	?	20.6µM	-	-	-
Cc1cc(C)c2c(c1)NC(=O)C2(O)c1c[nH]c2ccccc12 (configuration not stated)	-	-	-	.	.	.
Cc1ccc(CSc2cn(CC(=O)N3CCCCCC3)c3ccccc23)cc1	-	?	21µM	.	.	.
CCOc1ccccc1C(=O)Nc1ccccc1C(N)=O	-	-	-	-	-	-
O=C1[C@@H]2Cc3c([nH]c4ccccc34)C(c3ccccc3)N2C(=O)CN1C1CCN(Cc2ccccc2)CC1 (some centres not stated)	.	16.4µM	16.4µM	-65.5	-	-
Cc1cccc(N2CCN(CCNC(=O)Nc3ccc(Cl)cc3)CC2)c1C	-	13µM	13µM	.	.	.
Cc1nn(-c2ccccc2)c2sc(C(=O)N(CC(=O)NC3CCCC3)Cc3ccco3)cc12	-	?	16µM	?	-	-
O=C(NCCc1ccc(Cl)cc1)C1CCCN(S(=O)(=O)N2CCCCCC2)C1 (configuration not stated)	-	18.4µM	16.4µM	-	.	-
Cn1c(/C=C/N(Cc2ccccc2)c2ccccc2)c([N+](=O)[O-])c(=O)n(C)c1=O	-	?	?	-	.	-
CCOC(=O)c1sc2nc(C)c3c(c2c1N)CC(C)(C)OC3	-	-	-	-	-	-
CSc1nnc2c3ccccc3c3ccccc3c2n1	-	15µM	18µM	-	-	-
O=C1c2ccccc2-c2n[nH]c3cccc1c23	-	8.91µM	21.1µM	-77.1	?	?
CC(C)c1ccc(S(=O)(=O)N2CCC(C(=O)N3CCN(c4cccc(Cl)c4)CC3)CC2)cc1	.	26µM	?	-	-	-
Cc1ccc2onc(CC(=O)O)c2c1	-	-	-	-	-	-
COC(=O)Nc1cccn(Cc2c(Cl)cccc2Cl)c1=O	-	-	-	-	-	-
Cc1cc(OCc2cc(C(=O)N3CCCCCC3)no2)cc(C)c1Cl	-	15µM	?	-	-	-
